# Source: article PMC10726135, “HNF4α isoforms regulate the circadian balance between carbohydrate and lipid metabolism in the liver”
# Over roughly 18,000 sequences, “log2 normalized intensity” has its median near 0.36; the highest 2% begin near 7.3. The list comes from a sample in which the highest values are over-represented; it also holds similar and randomly drawn sequences.
# Target: T1, HNF4alpha8 (COS-7 nuclear extract) (Homo sapiens, UniProt P41235-5 1-452)
# T1 sequence: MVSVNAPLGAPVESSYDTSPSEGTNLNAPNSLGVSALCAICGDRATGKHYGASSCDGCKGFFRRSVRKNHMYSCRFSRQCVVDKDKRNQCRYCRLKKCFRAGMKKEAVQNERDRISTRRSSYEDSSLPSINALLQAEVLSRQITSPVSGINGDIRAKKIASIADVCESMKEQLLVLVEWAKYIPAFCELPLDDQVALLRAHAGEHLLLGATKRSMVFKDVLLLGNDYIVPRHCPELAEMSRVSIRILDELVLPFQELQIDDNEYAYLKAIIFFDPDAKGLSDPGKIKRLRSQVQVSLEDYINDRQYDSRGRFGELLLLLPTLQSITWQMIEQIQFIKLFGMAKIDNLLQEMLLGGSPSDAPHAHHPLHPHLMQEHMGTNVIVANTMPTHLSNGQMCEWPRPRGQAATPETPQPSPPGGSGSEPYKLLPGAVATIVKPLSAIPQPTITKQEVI
# Assay: protein-binding microarray; COS-7 nuclear extract on double-stranded Agilent 4x180k PBM; binding buffer, salt, pH and temperature not given in the material; high values mean tight binding
# Settings: chain copies: 2; label: 3' end of strand 1 on the slide; dsDNA, one strand shown
# How it was run: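 A human HNF4α isoform was expressed in COS-7 cells by transient CaPO4 transfection, and nuclear extracts were prepared. These were applied to a custom Agilent SurePrint G3 4x180k array carrying ~44,000 test sequences in quadruplicate as double-stranded ~60-nt oligonucleotides, and an Agilent G2565CA scanner imaged bound HNF4α at 2-µm resolution. The background-corrected, normalized gProcessedSignal from Agilent software was used as the binding signal.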
row,Sequence,binding signal [log2 normalized intensity]
1,TCTGACCAGGCTGATTTAGCTATTTGACCTGCCTAGGGAGATTAGAGTATCGGTCGA,4.7
2,TAAGACTAACCTTTGACCATCCACGGATGCGCCTAGGGAGATTAGAGTATCGGTCGA,5.5
3,AGATAAGACAAGCTCTGTTTGTTTTGTTACGCCTAGGGAGATTAGAGTATCGGTCGA,1.26
4,ATGACCTTTGACTGAGATGGGAGCAGTGCTGCCTAGGGAGATTAGAGTATCGGTCGA,3.52
5,AATGTGCCCTTTGACCTCTCTCTCCTAACTGCCTAGGGAGATTAGAGTATCGGTCGA,7.21
6,AGTTTGGTTTAAAGTTCAAGTCATAACTGGGCCTAGGGAGATTAGAGTATCGGTCGA,2.53
7,CCAGCTAGAAGCAGTGGGACAAAGGTCACAGCCTAGGGAGATTAGAGTATCGGTCGA,6.82
8,GAATGTTGAACCTTTCTTTGTCTTTGCAATGCCTAGGGAGATTAGAGTATCGGTCGA,1.98
9,TTTCATTCCACTGACTTGCAACCTTTGCCCGCCTAGGGAGATTAGAGTATCGGTCGA,7.51
10,CCCTCCCTAAATCCAGAGGTATTTGGCCCAGCCTAGGGAGATTAGAGTATCGGTCGA,1.83
11,GAGGACTTTGGCCTTTTGTGAGATATGGACGCCTAGGGAGATTAGAGTATCGGTCGA,4.16
12,ACCTCCTGGGCCCAAGTGCTCCTCCCCATCGCCTAGGGAGATTAGAGTATCGGTCGA,3.58
13,AAATGTACTGGATATAGCCAGATGTCCTTTGCCTAGGGAGATTAGAGTATCGGTCGA,2.37
14,CGCCCCCAACGGGCCACGCCCTGCACCCTAGCCTAGGGAGATTAGAGTATCGGTCGA,4.07
15,TGCCCTCACAGGTTCCAGCATGGACTTCACGCCTAGGGAGATTAGAGTATCGGTCGA,3.32
16,GCAGTGAGGGTGGGTTCAAAGGTCAGAAAAGCCTAGGGAGATTAGAGTATCGGTCGA,8.97
17,TTCTTCCTGTTTGACCTTCGAACCCTTGCCGCCTAGGGAGATTAGAGTATCGGTCGA,9.64
18,AACCTTCATCTCTCTTTGTTGACATCTGCTGCCTAGGGAGATTAGAGTATCGGTCGA,-0.0144
19,GAGTTGGAGAAGAGCAAAGATCATCTGGTGGCCTAGGGAGATTAGAGTATCGGTCGA,1.45
20,ACCTCTTATCAAGCGTGCACCCCAGGTACGGCCTAGGGAGATTAGAGTATCGGTCGA,1.3
21,GTTGAGAACTGAGTTTAGAATTTGAACTATGCCTAGGGAGATTAGAGTATCGGTCGA,3.68
22,TATACATTTTCCCACTTGTATGTCCAAGGGGCCTAGGGAGATTAGAGTATCGGTCGA,1.25

row,Sequence,binding signal [log2 normalized intensity]
1,AAAGTTCAGTTGCAAAGAACAGAATCCAGTGCCTAGGGAGATTAGAGTATCGGTCGA,-0.777
2,CCACTGGTGTAAGCTCTGGAGTCCAAAGGTGCCTAGGGAGATTAGAGTATCGGTCGA,4.54
3,CCTGAGAGGCCAGTTTGACCTTTGCATTCTGCCTAGGGAGATTAGAGTATCGGTCGA,8.31
4,AGTGTGGGGTGACTGACTTAACCCTTGCCTGCCTAGGGAGATTAGAGTATCGGTCGA,2.27
5,CGCTGCGGGTCACGTGCCGCTGCGGGTCACGCCTAGGGAGATTAGAGTATCGGTCGA,2.61
6,TTCCCTTGGAATGCCAGATGACCTTTGCCCGCCTAGGGAGATTAGAGTATCGGTCGA,10.2
7,TGACCTTGCAGTGGCAAGGCAAAAGAGACAGCCTAGGGAGATTAGAGTATCGGTCGA,0.892
8,AAAGACTTGCTCATTGATGAGTGACCTTTGGCCTAGGGAGATTAGAGTATCGGTCGA,7
9,CCAACAGGTGAAGACATGCTGGTGTGTGATGCCTAGGGAGATTAGAGTATCGGTCGA,0.875
10,AGTAGGCACTATTATCCCCCTATCCCAAGAGCCTAGGGAGATTAGAGTATCGGTCGA,4.72
11,GTGGAATTTGTGCTTATTTCCCATCAAGGAGCCTAGGGAGATTAGAGTATCGGTCGA,0.292
12,GAGCACTCATTCCTATTCGGTGCTGACCTTGCCTAGGGAGATTAGAGTATCGGTCGA,3.97
13,CTATTTCTGACCTTTGCACCAGAGATAATAGCCTAGGGAGATTAGAGTATCGGTCGA,6.97
14,TACAGGGAGCTATTCTTTAACCAGAGTCTAGCCTAGGGAGATTAGAGTATCGGTCGA,-0.822
15,TAGAAGCAGTGGGACAAAGGTCACAGGAAAGCCTAGGGAGATTAGAGTATCGGTCGA,5.05
16,CTGAGGAAGTGCTGACCTTTGGTCTAAACCGCCTAGGGAGATTAGAGTATCGGTCGA,6.93
17,CTGTGCTGCCCTTTGCCCTTTGGGAAGGGGGCCTAGGGAGATTAGAGTATCGGTCGA,6.59
18,TATTAGGCAAAAGAGATAGCGAGAAGGCAGGCCTAGGGAGATTAGAGTATCGGTCGA,-0.999
19,GTGACCTTTGCTCCAGTTCCCAATAAGTTGGCCTAGGGAGATTAGAGTATCGGTCGA,5.13
20,TTGATATTTATCAAGATGAACTTTGACCCAGCCTAGGGAGATTAGAGTATCGGTCGA,11.2
21,ATTCTTTGCCATGACCTTTGAAGCCCAGAAGCCTAGGGAGATTAGAGTATCGGTCGA,5.57
22,GCTCAGCTGGTTGCCCCTTTGACCCTCGGGGCCTAGGGAGATTAGAGTATCGGTCGA,7.06

row,Sequence,binding signal [log2 normalized intensity]
1,ATGTCAGGAGCCCCACTGTAGTAAGGGAGTGCCTAGGGAGATTAGAGTATCGGTCGA,-0.892
2,GAGAGAGAGAGAGGTGGGCAAAGGTCTCAAGCCTAGGGAGATTAGAGTATCGGTCGA,3.68
3,CAAAGCATAGCAAGAGTGACCTTTGCTCCAGCCTAGGGAGATTAGAGTATCGGTCGA,9
4,TTCAGTCTTTGTCTTAGCCTGCTCTTTTCCGCCTAGGGAGATTAGAGTATCGGTCGA,1.12
5,CCGTCTCTCACCAAATCCCTGCCCACATCCGCCTAGGGAGATTAGAGTATCGGTCGA,2.23
6,CTATCTGCCTGCAGGAGAGAGCAAAGTCCAGCCTAGGGAGATTAGAGTATCGGTCGA,8.21
7,AAGAAGAGCTCAGTCACAGCAGTGGACTTTGCCTAGGGAGATTAGAGTATCGGTCGA,7.41
8,TTTGAAAGAAAGAGACCTTTACCCTGACCTGCCTAGGGAGATTAGAGTATCGGTCGA,4.47
9,GTGAGTGTGTTGGCAAGAGATCTGCAGGGTGCCTAGGGAGATTAGAGTATCGGTCGA,1.02
10,ATGGTGTTTGCTTTGTGAAGGCTTATCTGCGCCTAGGGAGATTAGAGTATCGGTCGA,0.591
11,ATTACCAATGAGAAACCTCAAAGGTTAGGGGCCTAGGGAGATTAGAGTATCGGTCGA,0.852
12,CTGCTTTTATGACCTTTGACTGCAGAAGATGCCTAGGGAGATTAGAGTATCGGTCGA,6.33
13,TATCTTTGGAGAATGCCTTTTGTGTAGGAGGCCTAGGGAGATTAGAGTATCGGTCGA,1.69
14,GGTTGCCCAGGGAGAGCTGGACTTTCATCTGCCTAGGGAGATTAGAGTATCGGTCGA,5.54
15,AAGGTCACTAATTGGAAGCTCTTTCCCTCCGCCTAGGGAGATTAGAGTATCGGTCGA,0.732
16,CTTTGCCCCCAGCCTCTCACAGTAGCCCAGGCCTAGGGAGATTAGAGTATCGGTCGA,4.72
17,GTTCTCTGGGCTTTTTGATCTTGTCACATTGCCTAGGGAGATTAGAGTATCGGTCGA,1.99
18,TTTATTTGAAGAAATGGTGGACTTTGTAGCGCCTAGGGAGATTAGAGTATCGGTCGA,6.52
19,GCTTTTGGAAGGACTTCGAATGGTATGCTAGCCTAGGGAGATTAGAGTATCGGTCGA,-0.468
20,AGTATATTGGCTTGGCTGTGTCCCTTGACCGCCTAGGGAGATTAGAGTATCGGTCGA,3.67
21,TGGTGCAAAGGTCAGGACAAGGCTCTGGTGGCCTAGGGAGATTAGAGTATCGGTCGA,4.55
22,AGATAGGACAGTGGTCTTTATGACTTGGGTGCCTAGGGAGATTAGAGTATCGGTCGA,1.4

row,Sequence,binding signal [log2 normalized intensity]
1,CCTTTGGTGCCTCTTTTTTCTTGTTGACTTGCCTAGGGAGATTAGAGTATCGGTCGA,1.91
2,CCATCAGTGGACTTTGACCTTGTTTTCAATGCCTAGGGAGATTAGAGTATCGGTCGA,9.54
3,GGATAATGATAAAGAGATTGGACTTTGGCCGCCTAGGGAGATTAGAGTATCGGTCGA,9.44
4,GGATCGGAACCCCACCCCCACGCCCCCCAGGCCTAGGGAGATTAGAGTATCGGTCGA,7.03
5,TTCATTGCACTTTGCCCTCTCTTCAGCACCGCCTAGGGAGATTAGAGTATCGGTCGA,6.34
6,GTGTTTAATGTTTTCATTCTGATTTGCACAGCCTAGGGAGATTAGAGTATCGGTCGA,0.934
7,AGACTTTTTTTTTCTTAATTGCCCTTTGCCGCCTAGGGAGATTAGAGTATCGGTCGA,5.04
8,GAGGCTTTGAGTCATTGAGGCTTTGCCTTAGCCTAGGGAGATTAGAGTATCGGTCGA,-0.699
9,CAACTCCAAAGTCCAAAGTCCAGTCTTATCGCCTAGGGAGATTAGAGTATCGGTCGA,8.47
10,TGAGACATGAATCCATCCCACCTCACTTATGCCTAGGGAGATTAGAGTATCGGTCGA,1.12
11,ATTGGCCCTTTGACCTTTAATCAAGGGCTGGCCTAGGGAGATTAGAGTATCGGTCGA,5.91
12,CATTCACATGACCTTTGTCCGTTCCTGCCTGCCTAGGGAGATTAGAGTATCGGTCGA,6.63
13,AAATATTGTCAGTGAGGAATGTGCAAACGGGCCTAGGGAGATTAGAGTATCGGTCGA,0.32
14,CAGTGAGGATGTGTGCTCGAGGTGGACTTTGCCTAGGGAGATTAGAGTATCGGTCGA,7.48
15,TGACAAGCAAACACAAACTATGACCTTTGAGCCTAGGGAGATTAGAGTATCGGTCGA,9.22
16,GAATCAATGCCTGATTCCAAAGTCCACTTTGCCTAGGGAGATTAGAGTATCGGTCGA,7.71
17,AAGCTCTGGAGTCCAAAGGTCAGCAAGCCTGCCTAGGGAGATTAGAGTATCGGTCGA,8.14
18,ATATCCTGACTGCTGACCTTTAAGCCTATAGCCTAGGGAGATTAGAGTATCGGTCGA,4.7
19,TCAGGCACAGCTCGACCTTTGACCTTCGGCGCCTAGGGAGATTAGAGTATCGGTCGA,10.9
